Screens: PubChem BioAssay, National Center for Advancing Translational Sciences (NCATS)
LMNA splice mod = qHTS Assay for Modulators of Lamin A Splicing. Potency, µM (top dose mostly 46.1 µM), inactives show top-dose ratio change, negative = inhibition, hits mostly inhibitors. HeLa LMNA splicing GFP/RFP minigene ratio, 48 h. 0.01% of 200,000 active; active = well fitted inhibition curve with a large enough effect in the signal ratio, with a control signal flat, not every such curve was filed as active; inconclusive = small, poorly fitted or top-dose-only effect, or effect the other way, or a change in a side signal; the % refers to the signal ratio; note: potency is the fitted concentration of half-maximal effect
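S3 HeLa cells stably expressing lamin A-EGFP splicing minigene plus DsRed2, 600 cells/well, 48 h compound exposure at 37C. Laser-scanning cytometry; analysed as GFP (500-530 nm)/RFP (575-640 nm) total intensity ratio; 0.5% DMSO vehicle.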
ALDH1A1 inh = qHTS Assay for Inhibitors of Aldehyde Dehydrogenase 1 (ALDH1A1). Potency, µM (doses to about 75.3 µM), without a hit: at the highest dose activity, negative = inhibition, most hits filed as inhibitors. 7.3% of 220,000 active. Purified ALDH1A1, NADH fluorescence, propionaldehyde substrate. AID 1030, 2008;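 note: potency is the fitted concentration of half-maximal effect; plate controls were no enzyme wells and a reference inhibitor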
Target sequence (P00352 whole entry, looked up): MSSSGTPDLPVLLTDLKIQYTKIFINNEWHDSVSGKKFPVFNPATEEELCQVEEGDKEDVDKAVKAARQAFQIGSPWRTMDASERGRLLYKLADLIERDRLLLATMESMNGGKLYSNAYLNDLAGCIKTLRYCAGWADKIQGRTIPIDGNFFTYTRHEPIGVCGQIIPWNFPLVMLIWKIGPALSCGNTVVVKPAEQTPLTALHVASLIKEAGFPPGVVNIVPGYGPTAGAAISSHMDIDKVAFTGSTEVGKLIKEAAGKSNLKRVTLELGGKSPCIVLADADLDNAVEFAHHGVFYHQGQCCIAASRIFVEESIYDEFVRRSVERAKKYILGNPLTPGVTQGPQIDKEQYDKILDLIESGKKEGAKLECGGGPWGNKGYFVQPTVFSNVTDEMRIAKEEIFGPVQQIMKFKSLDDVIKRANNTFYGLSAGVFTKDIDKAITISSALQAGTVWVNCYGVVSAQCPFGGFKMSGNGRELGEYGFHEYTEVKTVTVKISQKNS
PNC inhibitor = High Content Assay for Compounds that inhibit the Assembly of the Perinucleolar Compartment; activity change (PNC), negative = inhibition, % at 10 µM; PC3M PTB-GFP, PNC prevalence imaging, 16 h; active compounds read low; 3.1% of 140,000 active;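 active = readout at or below -70, meaning at least 70% loss of cells showing the perinucleolar compartment, a nuclear body marking cancer cells; inconclusive = readout between -30 and a set limit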;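 note: plate controls were DMSO wells for no effect and camptothecin positive control wells for full effect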
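PC3M cells stably expressing PTB-GFP, 750–1000 cells/well, treated 16 h at 37 °C with compound (23 nl of library stock), in duplicate. After paraformaldehyde fixation and Hoechst stain, imaged at 20x; PNC prevalence scored by image analysis.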
IMPase inh = qHTS Assay for Identifying the Cell-Membrane Permeable IMPase Inhibitors; inhibition (IP1 accumulation), % at 46.1 µM; CHO-M1 cells, IP1 accumulation, HTRF TR-FRET ratio; 120,000 tested, under 10 active; active = well fitted curve in the direction sought with a large enough effect in the signal ratio, not every such curve was filed as active; inconclusive = small, poorly fitted or top-dose-only effect, or a change in a side signal; inactive = no such curve, though single readings can be large or run the other way; the % refers to the signal ratio;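 note: cells stimulated with carbachol in lithium chloride buffer; plate controls were DMSO basal wells for no effect and reference inhibitor wells for full effect; higher means more IMPase inhibition seen as more IP1 and lower FRET ratio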
Target sequence (P97697 whole entry, looked up): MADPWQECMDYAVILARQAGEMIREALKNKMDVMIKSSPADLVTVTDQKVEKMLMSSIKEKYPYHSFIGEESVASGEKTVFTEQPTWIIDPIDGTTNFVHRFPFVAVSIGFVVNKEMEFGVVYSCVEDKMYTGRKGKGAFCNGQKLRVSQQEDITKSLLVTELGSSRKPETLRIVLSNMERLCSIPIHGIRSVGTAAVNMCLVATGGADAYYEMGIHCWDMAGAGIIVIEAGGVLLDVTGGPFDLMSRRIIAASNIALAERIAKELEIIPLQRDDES
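Elevated IP1 in lysates lowers TR-FRET signal (665/620 ratio and 620 channel reported). Cells were CHO-M1, given carbachol (50 uM as added) plus 50mM LiCl, pH 7.4, 30 min, 37C; compounds titrated up to 46 uM; AC50 by Hill equation.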
Luc counter = Counterscreen for Luciferase (Kinase-Glo TM) Inhibition; 0.28% of 200,000 active; Potency, µM (highest dose often 38.3 µM), inactives show at the top dose activity change, negative = inhibition, actives largely listed as inhibitors; Kinase-Glo luciferase, ATP luminescence, 8 min; Luciferin 4-monooxygenase (Photuris pensylvanica), Q27757; active = well fitted inhibition curve with a large enough effect; inconclusive = small, poorly fitted or top-dose-only effect; note: potency is the fitted concentration of half-maximal effect; nearly all actives have a fitted effect of over 60% in size
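Kinase-Glo luciferase light output from ATP and luciferin was measured with 10 uM ATP, within the enzyme's linear range. Buffer: 50 mM imidazole pH 7.2, 50 mM KCl, 7 mM MgCl2, 0.01% Tween 20, 0.05% BSA; luminescence read after 8 min at ambient temperature.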
HPGD inh = qHTS Assay for Inhibitors of HPGD (15-Hydroxyprostaglandin Dehydrogenase). 15-hydroxyprostaglandin dehydrogenase [NAD(+)] (Homo sapiens), P15428. purified HPGD, NADH fluorescence kinetic, PGE2 substrate. AID 894, 2007. Potency, µM, for the others: at the highest dose activity change, negative = inhibition, usual class: inhibitors. 4.3% of 150,000 active; note: potency is the fitted concentration of half-maximal effect
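20 nM HPGD preincubated 15 min at room temperature with compound in 50 mM Tris-HCl pH 8, 0.01% Tween 20. Started with 1 mM NAD+ and 30 uM prostaglandin E2; NADH fluorescence (360/450 nm) read 5 times over 30-s intervals, last minus first.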
An asterisk follows results filed as active; ? = inconclusive; · = no result given; ! = a repeat was not active; [ ] = another dose, or the depositor's remark. This is a sample that favours compounds with a hit; in the whole collection about 10% have one here. Unless noted, calls come from the whole dose curve; as a rule, active = well fitted inhibition curve with a large enough effect (not every such curve was filed as active); inconclusive = small, poorly fitted or top-dose-only effect, or another doubt; inactive = no such curve, though single readings can be large or run the other way. Unless noted, % is set by controls: 0 for no effect and ±100 for the full control effect.

SMILES	LMNA splice mod	ALDH1A1 inh	PNC inhibitor	IMPase inh	Luc counter	HPGD inh
COC(=O)N[C@@H](CCc1ccccc1)/C(C(=O)OC)=C(\C)NCc1ccccc1	·	9%	·	·	-1%	-3%
COc1ccc(/C=C/c2ccncc2)cc1OC	-17%	?	-97*	?	-10%	?
CCOc1ccc(C(=O)CCN2CCCCC2)cc1	?	0.016µM*	-127*	0	-1%	?
O=C(CSc1ncnc2ccccc12)c1ccco1	·	11µM*	·	·	-20%	·
COc1ccccc1/C=C1\NC(=S)N(CC2CCCO2)C1=O (stereo not given)	17%	0.5µM*	-18	10	-2%	28µM*
CC1C(=O)OC2CC34C5CC(C(C)(C)C)C36C(OC(=O)C6O)OC4(C(=O)O5)C21O (stereo not given)	·	5%	·	-3	2%	7%
COc1cc(NC(=O)Cn2nnc(-c3ccc(C(F)(F)F)cc3)n2)c(C(=O)O)cc1OC	-17%[46 µM]	·	·	·	·	·
COc1ccc(C2C(C(=O)N3CCN(C)CC3)c3cc(OC)c(OC)cc3C(=O)N2C)cc1 (stereo not given)	?	-4%	·	·	-5%	·
CCOc1ccc(OCCCN(C)C)cc1	5%	14µM*	?	14	19%	-7%
c1ccc(COc2ccc(Nc3ncnc4nc[nH]c34)cc2)cc1	21%	-14%	-10	7	-7%	16µM*
COCCNC(=O)/C(C#N)=C/c1cccc(/C=C(\C#N)C(=O)NCCOC)c1	?	?	?	·	5%	25µM*
O=c1cc(CSc2nnc(COc3ccccc3Cl)o2)nc2sccn12	9%	?	-10	1	-2%	18µM*
CCOC(=O)Cc1ccc(NC(=O)N2CCc3c(sc4c3CCCC4)C2c2ccc(F)cc2)cc1 (stereo not given)	-17%[46 µM]	·	·	·	·	·
N#C/C(=C\c1ccc(-c2cc(Cl)ccc2Cl)o1)C(=O)Nc1ccccc1C(=O)O	·	·	·	5	·	·
Cc1ccc(S(=O)(=O)/N=S(/c2ccccc2)C(C)C)cc1 (stereo not given)	?	19µM*	·	·	·	·
O=C(Nc1ccccc1)c1ccc(-c2ccccc2Cl)o1	?	-15%	-92*	·	-3%	-20%
Cc1cccc(C)c1-n1nnnc1SCSc1nnnn1-c1c(C)cccc1C	7%	?	-17	6	3%	-2%
COC(=O)c1ccc(NC(=O)NCCn2nnc3cc(S(=O)(=O)N(C)C)ccc32)cc1	-2%[46 µM]	·	·	·	·	·
CCCCOc1ccc(Cl)cc1CSc1n[nH]c(C)n1	12%	6%	-1	5	-1%	-8%
Cc1ccc(S(=O)(=O)N(c2nc(N(C)C)nc(N(C)C)n2)n2cnnc2)cc1	3%	5µM*	9	?	3%	-5%
O=C(Cn1ncc(Cl)c(Cl)c1=O)N1CCN(Cc2ccccc2)CC1	?	28µM*	·	·	-1%	·
O=C(CSc1ncnc2nc[nH]c12)c1ccccc1	?	28µM*!	-20	-6	-5%[7.66 µM]	28µM*!
O=C1CC(c2ccccc2)CC(=O)C1CS(=O)(=O)c1ccccc1 (stereo not given)	·	11µM*	·	·	2%	·
COc1ccc(C(=O)N2CCCC(c3ccccc3)=N2)cc1	0%[46 µM]	?	·	·	-3%	·
Cn1c(C(=O)NCc2cccs2)cc2oc3ccccc3c21	-16%	-8%	39	5	-7%	?
SMILES	LMNA splice mod	ALDH1A1 inh	PNC inhibitor	IMPase inh	Luc counter	HPGD inh
N/C(=N\OC(=O)CCCCCN1C(=O)c2ccccc2C1=O)c1ccccc1	-13%	?	?	3	9%	13µM*
Cc1ccc2[nH]c(=O)c(CN(CCCN3CCOCC3)Cc3nnnn3C3CCCC3)cc2c1	8%	?	-100*	-3	9%	-3%
Cc1ccccc1C(=O)NNC(=S)NC(=O)c1ccccc1	?	14µM*	?	·	2%	-22%
Cc1nn(CCC#N)c(N)c1C1(O)C(=O)Nc2c(Cl)cc(Cl)cc21 (stereo not given)	·	4µM*	·	·	·	·
COC(=O)[C@@]1(Cc2ccc(OC)cc2)[C@H]2c3cc(C(=O)N4CCCC4)n(CCc4c[nH]c5ccc(OC)cc45)c3C[C@H]2CN1C(=O)c1ccccc1	·	?	·	·	3%	-10%
COc1ccc(N2CC(C(=O)Nc3ccc(N4CCOCC4)cc3)CC2=O)cc1 (stereo not given)	10%	-7%	-113*	-6	-3%	-16%
O=Cc1ccc(-n2cc(C=O)c3ccccc32)cc1	11%[46 µM]	11µM*	·	·	-1%	·
c1ccc(Cn2nnc3c(N4CCc5ccccc54)ncnc32)cc1	-16%	?	?	4	1%	?
COc1ccccc1N=c1scc(-c2ccc(S(=O)(=O)N3CCCC3)cc2)n1C	·	·	·	0	·	·
CN1CCN(c2ncc3ncc(=O)n(CCC#N)c3n2)CC1	-3%	?	·	·	·	·
O=C(c1ccccc1)N1CCc2ccccc21	-4%	?	0	2	-6%	28µM*
C=CCSC1=C(C#N)C2(CCCCC2)C(C#N)C(=O)N1 (stereo not given)	12%	2.5µM*	30	-6	2%	-22%
CCCOc1ccc(C(=O)CCN2CCN(C(=O)OCC)CC2)cc1	·	0.71µM*	·	·	-1%	·
COc1ccc(C(C)=O)cc1COC(=O)CNC(=O)c1cc(C)cc(C)c1	-2%	7.9µM*	?	8	3%	-13%
CCOC(=O)CNC(=O)CSc1nc(-c2cccc(C)c2)ns1	9%[46 µM]	20µM*	·	·	-3%	·
COc1ccccc1CN1CC2(CCN(C(=O)c3cccc(F)c3)CC2)C1	·	?	·	·	2%	-13%
